PubChem BioAssay AID1035 (National Center for Advancing Translational Sciences (NCATS), 2008)
Unmarked numbers belong to inactive results. Active and inactive are the calls of the source. No rule for the calls is given here.

assay: HDAC Secondary Assay for qHTS Assay for Epigenetic Modulators; conditions: HeLa nuclear extract HDAC activity, fluorogenic substrate, 20 min; at 48 µM; stronger effect = lower value
Text: NIH Molecular Libraries Screening Centers Network [MLSCN] NIH Chemical Genomics Center [NCGC] MLSCN Grant: 1 X01 MH079860-01 Assay Provider: Elisabeth D. Martinez, University of Texas SW Medical Center NCGC Assay Overview: This secondary assay characterizes selected actives identified in the qHTS of the Locus Derepression (LDR) assay (PubChem AID 597). The LDR assay detects the derepression of a GFP reporter that is stably integrated in a region of the genome of murine c127i mammary cells that is presumably silenced. Compounds that cause derepression of the locus to express GFP are identified by enumerating GFP positive cells using a laser-scanning microplate cytometer. Selected LDR actives were assayed for inhibition of histone deacetylase (HDAC) activity in HeLa nuclear extracts using a HDAC fluorometric kit (AK-500, Biomol International LP). This assay uses a substrate containing an acetylated lysine side chain that is deacetylated by HDAC enzymatic activity to generate a fluorophore.
NCGC Assay Protocol Summary HeLa nuclear extracts and acetylated profluorescent substrate were incubated with vehicle, 0.5 uM TSA, or 48 uM indicated LDR compound for 20 min at ambient temperature and fluorescence was measured. Background-subtracted activity was expressed as a percent of uninhibited extract. Tests were performed in 25 uL volume in 384-well black plates using the HDAC assay kit AK-500 (Biomol International LP). For further details, see R.L. Johnson, W. Huang, A. Jadhav, C.P. Austin, J. Inglese, E.D. Martinez, A Quantitative High-Throughput Screen Identifies Potential Epigenetic Modulators of Gene Expression, Analytical Biochemistry (2007), doi: 10.1016/j.ab.2007.12.028

SMILES	remaining HDAC activity
O=Nc1ccc(O)c2ncccc12	84%
CC(C)C(=O)NC(c1ccco1)c1ccc2cccnc2c1O (stereo not drawn)	108%
CCN(CC)c1ccc2cc(-c3nc4ccccc4[nH]3)c(=O)oc2c1	112%
CN1CCN(Cc2cc(Cl)c3cccnc3c2O)CC1	109%
O=C(CSc1cccc2cccnc12)NCc1ccccc1	96%
CC(C)C(=O)NC(c1ccco1)c1cc([N+](=O)[O-])c2cccnc2c1O (stereo not drawn)	112%
COc1ccc(C(NC(=O)C(C)C)c2ccc3cccnc3c2O)cc1 (stereo not drawn)	106%
CC(/C=C/C(=O)NO)=C\[C@@H](C)C(=O)c1ccc(N(C)C)cc1	1% (active)
CC(C)C(=O)NC(c1ccc(N(C)C)cc1)c1ccc2cccnc2c1O (stereo not drawn)	99%
CN(C)C(=O)CSc1cccc2cccnc12	111%
CN1C(=S)SC(c2ccccc2)N(C)C1c1ccccc1 (stereo not drawn)	107%
CCN1CSC(=S)N(CC)C1	103%
O=C(CSc1cccc2cccnc12)N1CCCC1	120%
